Screening data (PubChem BioAssay)
D2 PAM-1 – positive allosteric modulators of human D2 dopamine receptor; DiscoveRx D2 beta-arrestin cells, luminescence, 90 min; 100% = 57 uM dopamine signal; P14416; potentiation, % (concentration not given with the values); 360,000 tested, 0.23% active; in the data active means potentiation above about 50%
Target sequence (P14416 whole entry, looked up): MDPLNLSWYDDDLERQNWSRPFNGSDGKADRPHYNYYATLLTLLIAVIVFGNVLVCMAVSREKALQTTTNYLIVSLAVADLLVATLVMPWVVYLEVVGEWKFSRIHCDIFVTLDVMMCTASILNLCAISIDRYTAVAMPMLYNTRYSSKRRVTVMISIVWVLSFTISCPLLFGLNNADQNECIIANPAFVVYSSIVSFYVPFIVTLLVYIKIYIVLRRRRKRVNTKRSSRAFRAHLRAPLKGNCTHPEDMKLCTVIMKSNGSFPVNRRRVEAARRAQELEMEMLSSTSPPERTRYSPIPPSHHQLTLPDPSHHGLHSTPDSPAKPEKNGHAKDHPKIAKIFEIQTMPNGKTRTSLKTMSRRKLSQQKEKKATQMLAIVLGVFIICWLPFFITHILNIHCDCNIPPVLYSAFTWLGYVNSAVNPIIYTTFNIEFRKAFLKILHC
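D2 cells co-treated with compound plus 50 nM dopamine (EC20) for 90 min at 37 deg C to detect potentiation. Beta-arrestin recruitment was read as enzyme-fragment luminescence after 1 h at ambient temperature. Full response was set by 57 uM dopamine.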
D2 PAM-2 – positively modulates the human D2 dopamine receptor allosterically; P14416; HEK293 T-REx D2, calcium flux, EC20 dopamine potentiation; potentiation, % at 10 µM; 340,000 tested, 0.34% active;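 active means potentiation over 3 SD above the plate norm, cut at about 30% in these data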
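Primary screen. Calcium kinetics in induced HEK293 T-REx D2 cells: compound pre-addition 180 s, EC20 dopamine, 180 s more.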
D2 ag-1 – agonists of human D2 dopamine receptor | P14416 | HEK293 T-REx D2 cells, calcium flux agonist mode | activation, % at 2 µM | 340,000 tested, 0.53% active;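 active means activation over 3 SD above normal in the single-dose calcium agonist read, cut at about 30% in these data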
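Agonism scored from kinetic calcium signal (1 read/sec, 180 s) following compound pin transfer, after a 10 s baseline. Cells: HEK293 Trex line expressing inducible D2 receptor coupled to calcium, dye-loaded after overnight culture at 30 C.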
D2 antagonist – antagonizes the human D2 dopamine receptor | HEK293 TREx D2 cells, calcium flux, dopamine EC80 | inhibition, % at 10 µM | 340,000 tested, 2% active; in the data active means inhibition above about 30%; inactive means below that, where a call was filed
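Inhibition of EC80 dopamine-driven calcium flux, recorded kinetically, defines activity here; cells are a tetracycline-induced HEK293 T-REx line expressing force-coupled D2.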
D2 ag-2 – human D2 receptor agonism in beta-arrestin assay; 360,000 tested, 0.084% active; P14416; DiscoveRx PathHunter D2 beta-arrestin, luminescence, 90 min; 100% = 57 uM dopamine signal; activation, % (no concentration beside the values); in the data active means activation above about 40%
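Agonist mode: compounds alone added to overnight-plated D2 PathHunter cells for 90 min at 37 C, with 57 uM final dopamine (EC100) defining full response. Beta-arrestin recruitment detected by chemiluminescent reagent, read after 1 h at ambient temperature.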
A number is an active result; i = inactive; nt = no result shown. Sampled rows, rich in hits. Any-hit rate of the full collection: about 2.4%.

SMILES	D2 PAM-1	D2 PAM-2	D2 ag-1	D2 antagonist	D2 ag-2
COc1cccc(NC(=O)CSc2nc3cc(OC)c(OC)cc3c3nc(-c4ccccc4)nn23)c1	nt	i	i	nt	nt
COc1ccc(-c2nc(Cn3c(=O)cc(-c4ccccc4)c4c(C)nn(C)c43)c(C)o2)cc1OC	nt	i	i	nt	nt
CC(=O)N1CCN(C(=O)c2cc(S(=O)(=O)N(C)Cc3ccccc3)ccc2Cl)CC1	i	i	i	30	i
c1cnc2ccc(C(c3nnnn3C3CCCCC3)N3CCN(C4CCCCC4)CC3)cc2c1 (stereo not given)	i	nt	nt	nt	i
Cc1ccc(CN2c3ccccc3-c3nc(SCC(=O)NCCc4ccccc4)ncc3S2(=O)=O)cc1	nt	i	i	nt	nt
CCSc1nc2ccccc2n1CCC(=O)O	i	i	i	45	i
O=Cc1c(C(=O)O)n(CC(=O)O)c2ccccc12	69	i	i	i	i
COc1ccc(CCCNC(=O)C2(C)Cc3c(-c4cccc(C(N)=O)c4)ccnc3O2)cc1 (stereo not given)	i	nt	nt	nt	76.4
Cc1ccc(NC(=O)CCCCCN2C(=O)c3ccccc3C2=O)nc1	i	i	i	i	i
Cc1cccc(C(=O)N[C@H](C(=O)NCCc2ccc(Cl)cc2)C(C)C)c1	i	i	i	38	i
COc1cc(OC)cc(C(=O)NCCSC2CCCCC2)c1	i	i	i	i	i
Cc1cc(C)cc(N=c2c([N+](=O)[O-])nn(-c3ccc4c(c3)OCCO4)n2O)c1	i	i	i	i	i
O=C(O)CN1C(c2ccccc2O)Nc2ccc(Br)cc2C1c1ccccc1 (stereo not given)	i	i	i	i	i
CCCCCCc1cc2cc(/C(N)=N/NC(=O)c3ccncc3)c(=O)oc2cc1O	i	i	34	i	i
C=CCNCCCCOc1ccc(OCc2ccccc2)cc1	i	i	i	i	i
Cc1nnc(NC(=O)c2ccc(S(=O)(=O)N3CCCCCC3)cc2)o1	i	i	i	i	i
C/C(=N\NC(=O)c1ccc(C(=O)N/N=C(\C)c2ccco2)o1)c1ccco1	i	i	i	i	i
CCOC(=O)C1(CC2CCCCO2)CCN(Cc2ccc(OC)cc2F)CC1 (stereo not given)	i	i	i	61	i
Cc1cc(NC(=O)CSc2nc(=O)n3cc(Cl)ccc3n2)no1	i	nt	nt	nt	i
CCC(C)(C)NC(=O)C1CCCN(S(=O)(=O)c2ccc3c(c2)CC(C)N3C(=O)C2CC2)C1 (stereo not given)	i	i	i	i	i
CCOC(=O)c1sc(NC(=O)CSc2nc(C)cc(C)n2)c(C#N)c1C	i	i	i	i	i
N#Cc1c(N2CCN(C(=O)c3ccco3)CC2)nc(-c2ccccc2)c2c1CCCC2	i	i	i	32	i
COc1ccc(CNC(=O)C2CCN(S(=O)(=O)c3ccc(F)cc3)CC2)cc1	nt	i	i	nt	nt
Cc1ccccc1-c1cc(C(=O)N/N=C/c2cccnc2)c2ccccc2n1	i	i	i	32.5	i
Cc1cccc(C(=O)NCCCNC(=O)c2cccc(C)c2)c1	i	i	i	i	i
SMILES	D2 PAM-1	D2 PAM-2	D2 ag-1	D2 antagonist	D2 ag-2
CCC1CN(C(=O)N2CCC(C(=O)N3CCN(c4cc(C)ccc4C)CC3)CC2)c2ccccc2O1 (stereo not given)	nt	i	i	nt	nt
Cc1ccc(NC(=O)COC(=O)/C=C/c2cccc(Cl)c2)cc1S(=O)(=O)N1CCOCC1	i	i	i	i	i
Cc1c(NC(=O)c2ccccc2F)cccc1-c1nc2cccnc2s1	nt	i	i	nt	nt
Clc1ccc2c(c1)C(N1CCNCC1)=Nc1ccccc1O2	i	i	i	75.9	i
Cc1cc(NC(=O)C2C3C(=O)N(CC4CCCO4)C(C(=O)NCc4ccccc4)C34C=CC2(C)O4)no1 (stereo not given)	i	i	i	33	i
Cc1nnc(SC(C)C(=O)NCC2CCCO2)s1 (stereo not given)	i	i	i	31.1	i
Cc1ccc(C)c(OC(=O)CSc2nnc(CNC(=O)c3ccccc3)o2)c1	nt	i	i	nt	nt
O=C(NC1CCN(Cc2ccccc2)CC1)c1ccccc1OCc1ccccc1	i	i	i	86	i
CCCCC(Sc1nc(N)c(NC(=O)c2ccc(OCC)cc2)c(=O)[nH]1)C(=O)O (stereo not given)	i	31.2	i	i	i
O=C(C1CC1)N(Cc1ccco1)c1nc(-c2ccccc2)cs1	i	30	i	i	i
